Source: PubChem
Sampled rows, rich in hits. Any-hit rate of the full collection: about 5.7%.
AHR act: activators of human aryl hydrocarbon receptor | P35869 | AHR-responsive luciferase reporter cells, luminescence | activation, % at 5 µM | hit rate 2.5% among 320,000; in the data active = activation above about 47%
Target sequence (P35869 whole entry, looked up): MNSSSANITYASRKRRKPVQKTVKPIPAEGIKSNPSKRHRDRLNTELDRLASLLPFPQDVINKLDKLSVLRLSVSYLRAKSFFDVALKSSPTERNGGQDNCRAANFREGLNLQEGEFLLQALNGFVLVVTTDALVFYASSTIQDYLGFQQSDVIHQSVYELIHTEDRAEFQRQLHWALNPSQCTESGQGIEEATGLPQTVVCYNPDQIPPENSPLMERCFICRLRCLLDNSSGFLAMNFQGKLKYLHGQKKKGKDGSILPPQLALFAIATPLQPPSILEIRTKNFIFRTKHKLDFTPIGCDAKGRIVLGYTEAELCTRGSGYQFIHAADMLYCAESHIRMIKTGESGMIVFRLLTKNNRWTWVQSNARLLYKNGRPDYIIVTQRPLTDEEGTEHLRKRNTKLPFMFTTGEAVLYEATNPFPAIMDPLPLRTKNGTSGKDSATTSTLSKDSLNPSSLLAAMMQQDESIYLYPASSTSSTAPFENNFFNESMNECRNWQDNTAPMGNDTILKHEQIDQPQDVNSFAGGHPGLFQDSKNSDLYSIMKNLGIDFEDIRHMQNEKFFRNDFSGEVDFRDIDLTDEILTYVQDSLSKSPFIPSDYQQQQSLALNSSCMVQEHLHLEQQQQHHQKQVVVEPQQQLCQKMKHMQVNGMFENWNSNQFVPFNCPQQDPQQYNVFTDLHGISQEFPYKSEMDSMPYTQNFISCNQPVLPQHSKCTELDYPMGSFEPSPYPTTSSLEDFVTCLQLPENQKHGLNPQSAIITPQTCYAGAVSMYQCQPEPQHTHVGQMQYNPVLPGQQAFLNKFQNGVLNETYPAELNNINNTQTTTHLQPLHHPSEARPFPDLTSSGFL
ssDAF-12 act: activators of S. stercoralis DAF-12 nuclear receptor | HEK293 ssDAF-12/GRIP1 lit1-tk-luc reporter, luminescence; % of 3 µM dafachronic acid response | activation, % at 6.8 µM | hit rate 1% among 370,000;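 active = activation above the mean over all tested compounds plus 3 SD, cut at about 0.9% in these data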
hcDAF12 agonist: activates DAF-12 receptor from parasite H. contortus. HEK293 hcDAF-12 lit1-tk-luc reporter, luminescence; 0% DMSO, 100% Δ7-dafachronic acid. hit rate 1.4% among 370,000. activation, % at 6.8 µM;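 active = activation above the mean of all tested compounds plus 3 SD, cut at about 5.5% in these data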
DAX1 inh-1: inhibits human nuclear receptor DAX1; hit rate 0.99% among 340,000; inhibition, % at 6.75 µM; HEK293 Gal4-DAX1 luciferase reporter, luminescence;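 active = inhibition above the mean over all tested compounds plus 3 SD, cut at about 4.2% in these data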;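 also: inhibition shows as a rise in luminescence from relieved DAX1 repression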
DAX1 inh-2: inhibitors of DAX1 repression of SF-1 activated StAR promoter; inhibition, % at 6.8 µM; AID 652010; HEK293T StAR-luciferase reporter, SF-1/DAX-1 repression relief; hit rate 1.1% among 370,000;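 active = inhibition above the mean over all tested compounds plus 3 SD, cut at about 3.6% in these data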;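 also: higher inhibition means more luminescence from relief of DAX-1 repression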
hgDAF12 agonist: activates the H. glycines DAF-12 receptor ligand-binding domain. AID 687014. hit rate 1.8% among 370,000. activation, % at 6.8 µM. HEK293 GAL4-hgDAF12 UAS-luciferase reporter, agonist luminescence; normalized to butyrate control;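 active = activation above a cutoff set at the mean of all screened compounds plus 3 SD, cut at about 10% in these data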
Of the large screens only hits and unclear results are named; the others gave an inactive call.

Cn1cc(S(=O)(=O)NCc2ccc3c(c2)OCO3)c(C(F)(F)F)n1	none
COc1cccc(C(=O)/C=C/Nc2cccc(O)c2)c1	none (no result: ssDAF-12 act, hcDAF12 agonist, DAX1 inh-2, hgDAF12 agonist)
O=P(C(=S)Nc1ccccc1Cl)(c1ccccc1)c1ccccc1	none (no result: AHR act)
Cc1ccc(C(=O)Nc2cc([N+](=O)[O-])ccc2F)s1	DAX1 inh-1 5.8
COC(=O)[C@]12C[C@H](CC(=O)NCCCN3CCCC3=O)C(=O)N(Cc3ccc(Cl)cc3Cl)C1=C[C@H](C(C)C)O[C@@H]2C1CC1	none (no result: AHR act, DAX1 inh-1)
CC(=O)Nc1ccccc1OCC(=O)NC(C)c1ccccc1 (centres undefined)	ssDAF-12 act 1.0
COC(=O)c1nc(-c2ccc(C)cc2)oc1N(C)C	ssDAF-12 act 1.0
O=C(Nc1ccc(C(F)(F)F)cc1)OC1CC2CC1[C@H]1CCCCN1[C@H]2Cc1ccccc1 (some centres undefined)	none (no result: AHR act, DAX1 inh-1)
OC(COc1ccc2ccccc2c1Cl)CN1CCOCC1 (centres undefined)	hgDAF12 agonist 12
COc1ccc(OCC(=O)Nc2ccc(S(=O)(=O)Nc3cc(C)on3)cc2)cc1	none
CCCS(=O)(=O)NC(=O)C1(C)CCN(C(=O)c2cc(F)cc(F)c2)C1 (centres undefined)	none (no result: AHR act, DAX1 inh-1)
CCOc1cc2c3c(c1)C1(C(=O)N3C(C)(C)C=C2C)C(C#N)=C(N)Oc2cc(O)ccc21 (centres undefined)	none
CC(NCCCSc1ccccc1)C(O)c1ccc(O)cc1 (centres undefined)	none (no result: AHR act)
CC(C)CN1CCN(Cc2c[nH]c3ccccc23)CC1CCO (centres undefined)	none
COCCn1c(SCC(=O)NCCc2ccc(OC)c(OC)c2)nc2c([nH]c3ccccc32)c1=O	none
COc1ccc2cc3cc(C(=O)Nc4ccc(F)cc4)sc3nc2c1	none (no result: AHR act, DAX1 inh-1, DAX1 inh-2)
CCn1ccc(C(=O)Nc2ccc(Cl)cn2)n1	DAX1 inh-2 4.2
COC(=O)CSc1nc(C)c2c(n1)CCCC2	DAX1 inh-1 4.6
COc1ccc(CNC(=O)N2CCc3ccccc3C2)cc1	none
O=C(NNC(=O)c1cccs1)c1ccncc1	none
O=[N+]([O-])c1cc(-c2ccc(/C=N/n3cnnc3)o2)ccc1Cl	none
COc1ccc(-c2oc3ccc(N4CCOCC4)cc3c2/C=C/c2ccc(OC)c(OC)c2)cc1	none
CC(=O)C1=C(C)NC(SCC(=O)c2ccccc2)=C(C#N)C1c1ccco1 (centres undefined)	AHR act 106.6 (no result: ssDAF-12 act, hcDAF12 agonist, DAX1 inh-1, DAX1 inh-2, hgDAF12 agonist)
O=C1Nc2ccccc2N=C(c2ccc3c(c2)OCO3)C1N(C(=O)c1ccc2ccccc2c1)C1CC1 (centres undefined)	hcDAF12 agonist 5.6, hgDAF12 agonist 11 (no result: AHR act, DAX1 inh-1)
Cc1cccc(NC(=O)CN2C(=O)N/C(=C/c3cc(C)n(-c4cccnc4)c3C)C2=O)c1	DAX1 inh-1 6.6
CCN(CC)C(=O)CCc1nnc(Cc2cccc(C(F)(F)F)c2)o1	hgDAF12 agonist 13
O=C1c2ccccc2NC(c2ccc3c(c2)OCCO3)N1c1ccc2c(c1)OCCO2 (centres undefined)	hgDAF12 agonist 12
CC(C)CN1CCC(CNC(=O)CCc2nnc(Cc3c[nH]c4ccccc34)o2)CC1	none
O=C(OCCN1CCN(C2CN(Cc3cn(Cc4ccccc4C(F)(F)F)nn3)S(=O)(=O)C2)CC1)c1cc2ccccc2o1 (centres undefined)	none (no result: AHR act, DAX1 inh-1)
O=[N+]([O-])c1ccc2cn(-c3ccccc3)nc2c1	ssDAF-12 act 1.1, hcDAF12 agonist 6.0, hgDAF12 agonist 13.2
CCN(CC)C(=O)c1cc2c(=O)n3ccccc3nc2s1	hcDAF12 agonist 6.5
Cc1cnc(CN2CCc3c([nH]c4ccccc34)C2C2CCCCC2)[nH]1 (centres undefined)	none
CC1CC(C)CN(S(=O)(=O)N2CCC(C(=O)NCCc3ccccc3)CC2)C1 (centres undefined)	none
CCNC(=S)N(CCc1c(C)[nH]c2ccc(Cl)cc12)Cc1ccco1	AHR act 47
NC(N)=NC(=O)c1nc(Cl)c(N2CCCCCC2)nc1N	hgDAF12 agonist 12.5
O=C(NCc1ccco1)c1cccnc1-c1nc2ccccc2s1	none
CC(C)CC1C(=O)N(Cc2cn(CCC3OCCCO3)nn2)CCS(=O)(=O)N1Cc1ccc(-c2ccc(Cl)nc2)cc1 (centres undefined)	DAX1 inh-1 5.1 (no result: AHR act)
CC(C)Oc1ccc(-c2cc(=O)[nH]c(=O)[nH]2)cc1	AHR act 69
